Source: PubChem BioAssay (National Center for Advancing Translational Sciences (NCATS))
Hits are enriched below; roughly 15% of the tested compounds scored in any of these assays.
VP16 counter = counter-screen for ROR gamma inhibitors: Gal4-VP16 reporter; hit rate 3.5% among 310,000; AID 2546; Drosophila S2 Gal4-VP16 UAS-luciferase, luminescence, 20 h; Potency, µM (series often up to 53.6 µM), for the others: top-dose activity, negative = inhibition, most hits filed as inhibitors;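 also: Gal4-VP16 expression switched on by copper sulfate through the metallothionein promoter; nearly all actives have a fitted effect of over 50% in size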
ELG1 repair inh = blocks ELG1-dependent DNA repair in HEK293T cells; Potency, µM (titrated, usually from 46.1 µM), without a hit: at the highest dose activity change, negative = inhibition, usual class: inhibitors; AID 504467; HEK293T ELG1-luciferase reporter, luminescence, 16 h; DNA damage induced by 5-fluorouridine; hit rate 2.3% among 330,000; also: nearly all actives have a fitted effect of over 55% in size
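5-Fluorouridine DNA damage + compound/DMSO, 2,000 cells/well, 16 h, 37 °C/5% CO2. ONE-Glo, 30 min RT, luminescence. Readout = decrease in reporter signal.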
TDP1 cell noCPT = qHTS for Inhibitors of human tyrosyl-DNA phosphodiesterase 1 (TDP1): qHTS in cells in absence of CPT; DT40 Tdp1-/- hTDP1 cells, no CPT, ATP luminescence, 48 h; Potency, µM (titrated, usually from 46.2 µM), for inactives: at the top dose activity change, negative = growth inhibition, most hits filed as inhibitors; hit rate 15% among 420,000; AID 686978, 2013; also: nearly all actives have a fitted effect of over 55% in size
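Growth of hTDP1-complemented DT40 Tdp1-knockout cells is measured by ATP luminescence after at least 48 hr compound exposure at 37 °C, with DMSO substituting for the 20 nM CPT used in the parallel screen.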
12-LOX inh = inhibitors of human 12S-lipoxygenase ALOX12; P18054; purified 12hLO, xylenol orange hydroperoxide absorbance; Potency, µM (top dose mostly 108 µM), for the others: at the top dose activity change, negative = inhibition, actives largely listed as inhibitors; hit rate 1.1% among 580,000
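Purified human 12hLO at 150 nM in 25 mM Hepes, 0.01% Triton X-100, pH 7.0, preincubated 15 min at room temperature with compound. Reaction started with 40 uM arachidonic acid, 30 min at room temperature. Hydroperoxide measured by Fe-xylenol orange, 573/405 nm absorbance ratio.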
DT40 TDP1 CPT = growth inhibition of DT40 Tdp1-/-;hTDP1 cells with camptothecin (screen for TDP1 inhibitors) | chicken DT40 Tdp1-/-;hTDP1 cells + 20 nM CPT, ATP luminescence, 48 h | Potency, µM (doses to about 46.2 µM), for the others: top-dose activity change, negative = growth inhibition, actives largely listed as inhibitors | hit rate 12% among 420,000 | AID 686979; also: nearly all actives have a fitted effect of over 55% in size
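Chicken DT40 Tdp1-/- cells stably complemented with human TDP1 were seeded at 400 cells/well in medium containing 20 nM camptothecin, exposed to pin-transferred compounds, and grown at 37 °C for at least 48 hr. Viability was read as ATP luminescence.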
RORgamma inh = ROR gamma (mouse) transcription inhibition; P51450; Drosophila S2 Gal4-RORgamma UAS-luciferase reporter, 20 h; Potency, µM (top dose mostly 53.6 µM), without a hit: at the highest dose activity change, negative = inhibition, actives largely listed as inhibitors; hit rate 5.4% among 310,000; also: nearly all actives have a fitted effect of over 60% in size
Target sequence (P51450 whole entry, looked up, the tested form may be a part): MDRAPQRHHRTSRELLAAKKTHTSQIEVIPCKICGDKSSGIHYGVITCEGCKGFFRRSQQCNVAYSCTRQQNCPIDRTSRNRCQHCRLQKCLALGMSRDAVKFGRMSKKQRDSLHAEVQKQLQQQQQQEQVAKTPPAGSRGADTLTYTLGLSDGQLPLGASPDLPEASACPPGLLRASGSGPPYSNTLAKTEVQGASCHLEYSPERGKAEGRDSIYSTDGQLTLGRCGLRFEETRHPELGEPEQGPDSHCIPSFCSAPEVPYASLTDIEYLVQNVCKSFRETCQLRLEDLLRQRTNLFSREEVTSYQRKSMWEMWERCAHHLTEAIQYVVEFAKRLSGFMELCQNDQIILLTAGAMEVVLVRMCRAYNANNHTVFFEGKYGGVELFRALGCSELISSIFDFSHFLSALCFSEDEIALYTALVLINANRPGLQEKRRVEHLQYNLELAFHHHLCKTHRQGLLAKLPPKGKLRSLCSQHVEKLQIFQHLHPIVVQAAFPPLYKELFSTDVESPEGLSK
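A Gal4/UAS one-hybrid system in insect cells: metallothionein-promoter Gal4–ROR gamma fusion plus Photinus luciferase reporter. Copper sulfate 700 uM final, 20 hr ambient incubation, luminescent detection after 10 min with reagent.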
Numbers without * were called inactive; ? = inconclusive; . = no result shown; ! = a repeat was not active; [ ] = remark or other dose. Calls follow the shape of the dose curve; as a rule, active = well fitted curve in the direction sought with a large enough effect; inconclusive = small, poorly fitted or top-dose-only effect, or another doubt; inactive = no such curve, though single readings can be large; an effect the other way counts as inactive or inconclusive. % is scaled to controls: 0 for no effect and ±100 for the full control effect; potency is read from the fitted curve at half-maximal effect.

SMILES	VP16 counter	ELG1 repair inh	TDP1 cell noCPT	12-LOX inh	DT40 TDP1 CPT	RORgamma inh
C#CCOC(=O)Nc1cccn(Cc2c(Cl)cccc2Cl)c1=O	-6%	-11%	10µM*	-13%	21µM*	?
COC(=O)c1cc(-c2ccc(OC)cc2)n[nH]1	5%[10 µM]	?	-1%	33%	13%	-4%
Oc1ccc(/C=N/Nc2ccc(C(F)(F)F)cn2)c(O)c1	-27%	?	.	-15%	.	?
COc1ccc(C(=O)NCc2nnc3c(-c4nc(C(C)C)no4)cccn23)cc1F	.	.	.	69%	.	.
COc1ccc(NC(=O)CSc2nc3ccccc3nc2N2CCCC2)cc1	1%	?	?	26%	?	-10%
COc1ccccc1N1CN(CCc2ccccc2)CNC1=S	?	0%	-20%	410%	-5%	4%
CCOCCCn1c(SCC(=O)NC2CCCC2)nc2ccccc2c1=O	-6%	-17%	?	-1%	?	-14%
O=C(CN1CCC(n2nnc3cc(F)ccc32)CC1)Nc1ccccc1N1CCOCC1	-20%	?	18µM*	4%	16µM*	-11%
COC[C@@H]1CN(C(=O)Cc2cccc(OC)c2)C[C@H]1c1ccccn1	.	.	.	43%	.	.
Cc1occc1-c1nnc(SCC(=O)Nc2ccc3c(c2)OC2(CCCCC2)O3)o1	.	.	.	8%	.	.
Cc1cc(C)c2c(CN(Cc3ccccc3)Cc3ccccc3)cc(=O)oc2c1	.	.	16µM*	0%	23µM*	.
C=C(C)C1Cc2nc(N)nc(C)c2C1 (configuration not stated)	-1%	7%	-14%	-1%	-14%	-4%
O=S(=O)(c1ccc(Oc2ccc3ccccc3c2)nc1)N1CCCCC1	.	.	.	-16%	.	.
COc1ccc(CN2C(=O)N(c3ccccc3)C(=O)C2c2ccccc2)cc1COc1ccc(NC(C)=O)cc1 (configuration not stated)	.	.	8.9µM*	.	10µM*	.
COc1ccc(OC)c(S(=O)(=O)NCCS(=O)(=O)N2CCN(c3ccccc3)CC2)c1	6%	-7%	16µM*!	-1%	21µM*!	?
COc1ccc(S(=O)(=O)Nc2c(C(=O)O)[nH]c3ccc(OC)cc23)cc1	13%	2%	19%	?	6%	0%
Cc1c(CCOC(=O)C23CC4CC(CC(C4)C2)C3)sc[n+]1CC#N	-12%	-7%	5.2µM*	-30%	3.3µM*	-2%
COc1cc2c(cc1OC)[C@@H]1C(=O)c3ccc4c(c3O[C@@H]1CO2)C=CC(C)(C)O4	.	.	0.11µM*	?	0.15µM*	?
Cc1ccc(C(C)C)c(OCCCCN2CCNCC2)c1	-2%	4%	16µM*	?	15µM*	8%[1.91 µM]
O=C1C(Cl)=C(NCCCO)C(=O)c2ccccc21	?	-13%	18µM*	0%	23µM*	11µM*
CN(Cc1ccc(F)cc1)c1ccc2ncc(Nc3cccc(O)c3)n2n1	.	.	.	21%[176 µM]	.	.
O=C(COc1ccc([N+](=O)[O-])cc1)Nc1ccc(CN2CCOCC2)cc1	-2%	?	21µM*	1%	?	37%
CC1(COc2ccc3[nH]ccc3c2)COc2ccc(C(=O)N3CC(O)C3)cc2N1 (configuration not stated)	.	.	.	-8%[176 µM]	.	.
CCOc1cc(C(=O)Nc2ccc3oc(-c4ccc(CC)cc4)nc3c2)cc(OCC)c1OCC	.	.	8.2µM*	-16%	23µM*	.
O=C(NC1CCCCC1)C1CCN(C2=NS(=O)(=O)c3ccccc32)CC1	.	.	.	-25%	.	.
SMILES	VP16 counter	ELG1 repair inh	TDP1 cell noCPT	12-LOX inh	DT40 TDP1 CPT	RORgamma inh
O=C(N=C1N=C2C=CC=CN2Cc2ccccc21)c1ccc(S(=O)(=O)N2CCCC2)cc1	-11%	?	?	1%	4%	4%
CCN(CC)c1ccc(CNC(=O)c2scnc2C)cn1	.	.	.	-3%	.	.
COc1ccc(NC(=O)C(Cc2ccccc2)n2cccc2)cc1OC (configuration not stated)	-1%	0%	21µM*	-1%	8.2µM*	18%
CN(C)CCNC(=S)NC1CCCCC1	1%	5%	0%	-9%	-7%	-13%
Cc1cc(Cl)ccc1NC(=O)C1CCCN1S(=O)(=O)c1ccc2c(c1)CCCC(=O)N2 (configuration not stated)	.	.	8.2µM*	-25%	15µM*	.
COc1ccc(/C=C/C(=O)Nc2cc(C(F)(F)F)ccc2Cl)cc1OC	-28%	-25%	?	-22%	29µM*	?
Oc1ccc(-c2nc(C3CC3)nc3c2CCN(Cc2ccccc2C(F)(F)F)CC3)cc1	.	.	.	4%	.	.
CCCCc1cc(=O)oc2cc(OCC(=O)NCc3cccnc3)c(Cl)cc12	.	.	.	-7%	.	.
Cc1ccc(C(=O)Nc2nc(-c3nnn(-c4cccc(Cl)c4C)c3C)ns2)cc1C	.	.	18µM*	-2%	26µM*	.
CCCc1cc(=O)oc2cc(O[C@@H]3O[C@H](CO)[C@@H](O)[C@H](O)[C@H]3O)ccc12	0%	-18%	-35%	-2%	-19%	?
COc1cc2nc(Nc3ccc(C)c(C)c3)nc(N)c2cc1OC	-8%	-3%	15µM*	?	23µM*	3%
O=C(CC1CC2CCC1C2)Nc1nc(-c2ccccn2)cs1 (configuration not stated)	13µM*	21µM*	6.5µM*	-20%	?	3.2µM*
CCC1=C(c2ccc(C)cc2)S(=O)(=O)N=C1N1CCC(C(=O)NCc2ccc(N(C)C)cc2)CC1	.	.	23µM*	?	18µM*	.
c1coc(-c2ccnc(-c3ccncc3)n2)c1	-4%	?	2%	-7%	-4%	-11%
CCCCOC(=O)c1cccc(NC(=O)/C=C/c2ccccc2Cl)c1	.	.	21µM*	-15%	?	.
O=C1CSC(=S)N1/N=C/c1cccc(C(F)(F)F)c1	?	11%	1%	-17%	-10%	7.9µM*
CCNC(=O)C(=O)Nc1ccc2c(c1)N(S(=O)(=O)c1cccs1)CCC2	.	-22%	?	7%	?	.
Cc1ccc(C23CC4CC(CC(CC(=O)NC(C)(C)CO)(C4)C2)C3)cc1	-14%	?	15µM*	0%	26µM*	25%
